IDE cell inh: human IDE inhibitors in live cells, primary screen, fluorescence polarization, HEK cells, FAbetaB substrate. AID 434962, 2010. inhibition, % at 5.59 µM. 320,000 tested, 0.41% active. FAbetaB cleavage;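 active means percent inhibition above the average of all tested compounds plus 3 SD, set per screening campaign, cut at about 16% in these data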;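 further: IDE supplied by intact live HEK cells; FP after avidin binding of uncleaved biotin substrate so inhibition keeps polarization high; 0% = DMSO wells and 100% = 60 µM reference IDE inhibitor Ii1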
CHT block: inhibitors of human choline transporter CHT. B-score at 10 µM. CHT-expressing cells, membrane potential dye, choline response; stronger effect = lower value. 310,000 tested, 0.86% active. High affinity choline transporter 1 (Homo sapiens), Q9GZV3;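 active means B-score over 3 SD under the library average, and starting fluorescence ratio not unusually high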;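 further: choline stimulus applied at its EC90 after an EC20 pre-addition; B-score computed on integrated fluorescence ratio after choline addition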
TMEM16A act: TMEM16A chloride channel activators or potentiators, primary screen, cell-based, HTS; Anoctamin-1 (Mus musculus), Q8BHY3; HEK293 TMEM16A/YFP-H148Q/I152L, iodide quench fluorescence; stronger effect = lower value; B-score at 10 µM; 340,000 tested, 0.3% active;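 active means fluorescence-ratio B-score plate-corrected deviation score at least 3 library SD below zero, with starting fluorescence score within 5 deviations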;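 further: channel opened by trigger with iodide after compound preincubation; score built on the fluorescence ratio of max minus min over baseline; more negative score means more quench and so TMEM16A activation or potentiation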
Target sequence (Q8BHY3 whole entry, looked up): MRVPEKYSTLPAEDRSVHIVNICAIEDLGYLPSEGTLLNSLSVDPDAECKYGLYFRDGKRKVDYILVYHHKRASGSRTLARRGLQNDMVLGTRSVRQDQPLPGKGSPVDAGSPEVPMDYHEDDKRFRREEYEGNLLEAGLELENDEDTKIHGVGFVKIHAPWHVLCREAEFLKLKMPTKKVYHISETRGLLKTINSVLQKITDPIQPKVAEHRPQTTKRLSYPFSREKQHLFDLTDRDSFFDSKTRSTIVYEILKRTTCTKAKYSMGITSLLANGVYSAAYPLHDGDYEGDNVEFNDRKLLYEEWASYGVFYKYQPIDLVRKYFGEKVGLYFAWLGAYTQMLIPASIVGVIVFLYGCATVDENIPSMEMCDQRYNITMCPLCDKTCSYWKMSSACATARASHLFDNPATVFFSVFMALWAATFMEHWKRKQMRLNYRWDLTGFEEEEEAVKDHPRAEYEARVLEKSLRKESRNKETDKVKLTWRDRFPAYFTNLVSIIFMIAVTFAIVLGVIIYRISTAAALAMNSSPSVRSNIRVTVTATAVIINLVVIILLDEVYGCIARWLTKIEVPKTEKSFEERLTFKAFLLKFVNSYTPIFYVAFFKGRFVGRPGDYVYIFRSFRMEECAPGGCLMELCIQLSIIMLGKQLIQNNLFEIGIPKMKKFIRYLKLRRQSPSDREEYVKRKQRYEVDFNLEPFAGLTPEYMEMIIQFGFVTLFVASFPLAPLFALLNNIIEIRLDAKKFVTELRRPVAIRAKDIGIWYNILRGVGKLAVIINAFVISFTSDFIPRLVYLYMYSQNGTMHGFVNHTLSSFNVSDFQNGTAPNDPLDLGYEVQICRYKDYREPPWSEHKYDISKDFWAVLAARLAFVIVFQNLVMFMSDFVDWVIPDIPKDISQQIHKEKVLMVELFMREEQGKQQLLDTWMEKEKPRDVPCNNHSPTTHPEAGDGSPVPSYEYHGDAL
CHT allo act: CHT positive allosteric modulators, primary screen, cell-based, membrane potential dye, choline EC20 | CHT-expressing cells; stronger effect = higher value; LV-AA mutant CHT in HEK293 cells | B-score at 10 µM | 310,000 tested, 0.49% active;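 active means initial fluorescence not abnormally high and integrated response B-score, plate-corrected, over 3 SD above library mean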
TMEM16A inh: TMEM16A chloride channel inhibitors, primary screen, cell-based, HTS | HEK293 TMEM16A/YFP iodide influx fluorescence, ionomycin | normalized B-score (activity score, 25-100; higher = stronger inhibition) at 10 µM | 310,000 tested, 1.2% active;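 active means ratio plate-corrected score three or more library SD toward inhibition, starting fluorescence score within five deviations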;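 further: score derived from kinetic fluorescence span divided by baseline fluorescence per well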
IDE cell activ: human IDE activators in live cells, primary screen, fluorescence polarization, HEK cells, FAbeta-B substrate. Insulin-degrading enzyme (Homo sapiens), P14735. FAbeta-B cleavage; 0% vehicle, 100% cell-free pure enzyme wells. activation, % at 5.96 µM. 340,000 tested, 0.073% active;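 active means activation above the mean of all tested compounds plus 3 SD, set per screening campaign, cut at about 17% in these data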
CHT activ conf: CHT activators, confirmation, cell-based, membrane potential dye, duplicate; shares compounds with CHT allo act; CHT-expressing cells, membrane potential dye fluorescence (FDSS); % of choline EC20–EC90 response window; HEK293 expressing CHT LV-AA mutant; choline added at its EC20; activation, % at 10 µM; 2,500 tested, 91% active;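 active means primary screen active, with duplicate mean activation above negative control mean plus 3 SD, cut at about 11% in these data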
HEK293 MP dye: membrane potential response in parental HEK293 cells, counter-screen for CHT activator project, cell-based, membrane potential dye | membrane potential dye fluorescence (FDSS); measured after EC20 choline addition | 2,500 tested, 62% active | AID 623908, 2012 | shares compounds with CHT allo act | ratio readout change at 10 µM, hits read low;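 active means duplicate-averaged ratio beyond 3 SD from buffer wells, up or down, though filed actives are nearly all decreases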
Numbers without * were called inactive; i = inactive; nt = not tested or not shown. The list is not random: actives were taken first. Their share in the collection is about 2.7%.

SMILES	IDE cell inh	CHT block	TMEM16A act	CHT allo act	TMEM16A inh	IDE cell activ	CHT activ conf	HEK293 MP dye
O=C(NC1CCC1)C1CCC(=O)N(Cc2ccccc2F)C1 (centres undefined)	-2	i	i	i	i	-1	nt	nt
COc1cccc(NC(=O)C2CCC(CNS(=O)(=O)c3ccc4c(c3)CC(C)N4C(C)=O)CC2)c1 (centres undefined)	9	i	i	i	i	0	nt	nt
Cn1c(=O)c(=O)n(C)c2cc(N3CCCC3)c(NS(=O)(=O)c3ccc(Cl)cc3)cc21	-3	i	i	6.6*	i	1	55*	-55*
CN(CC(=O)N(C)CC(=O)Nc1c(Cl)cccc1Cl)Cc1ccccc1F	-4	nt	i	nt	nt	3	nt	nt
CC1CCCCC12NC(=O)N(CC(=O)Nc1ccc3[nH]c(=O)[nH]c3c1)C2=O (centres undefined)	1	i	i	i	i	-1	nt	nt
CCN(CC)CCNc1nc2c(c(=O)n(C)c(=O)n2C)n1C/C=C(/C)Cl	2	i	i	i	i	1	68*	-42*
O=S(=O)(c1ccc(Cl)cc1)N1CCN(S(=O)(=O)N2CCCCCC2)CC1	1	i	i	i	i	-3	nt	nt
CCOC(=O)N1CCC(n2c(SCC(=O)NCCc3ccc(S(N)(=O)=O)cc3)nc3ccccc3c2=O)CC1	-3	i	i	15*	i	-2	35*	-21*
COc1ccc(OC)c2c(C)cc(C)nc12	-4	i	i	8.8*	i	1	57*	-81*
O=C(NC1CCCC1)C(c1ccc(F)cc1)N(Cc1ccc(F)cc1)C(=O)c1ccn[nH]1 (centres undefined)	-6	i	i	i	i	-2	25*	i
CNC(=S)N/N=C/c1cc(C)n(-c2ccc(Cl)c(Cl)c2)c1C	10	i	i	9.3*	i	4	8	i
COc1ccc(C(CC(=O)N2CCCC(C)C2)c2c(OC)cc(OC)c3c(-c4ccccc4)cc(=O)oc23)cc1 (centres undefined)	1	i	i	i	i	5	5	i
COc1ccc(-c2c(-c3cc(OC)cc(OC)c3)n(C)c3ccc(-c4ccc(N(C)C)nc4)cc23)cc1	1	nt	i	nt	nt	0	nt	nt
Cc1ccc(OCCC(=O)OCC(=O)Nc2ccc(C)c(S(=O)(=O)N3CCOCC3)c2)cc1	nt	nt	i	nt	nt	4	nt	nt
O=[N+]([O-])c1cccc(/C=N/Nc2nccnc2Cl)c1	-6	i	i	6.2*	i	7	41*	-37*
CC1CCCCC1NC(=O)COC(=O)c1ccc2c(=O)n3c(nc2c1)CCC3 (centres undefined)	1	nt	i	nt	nt	8	nt	nt
COC(=O)c1ccc(OC)c(CN2CCCN(Cc3ccc(F)cc3)S2(=O)=O)c1	3	i	i	i	i	-1	nt	nt
Cc1ccn2cc(C34CC5CC(CC(C5)C3)C4)nc2c1	0	i	i	8.9*	i	5	17*	i
Cn1cc(C(=O)N2CCN(c3cccc(Cl)c3)CC2)c(=O)c2cc(S(=O)(=O)N3CCOCC3)ccc21	7	i	i	i	i	1	nt	nt
O=C1c2cnc3nc(SCc4ccc(Cl)cc4)nn3c2CC2c3ccccc3CCN12 (centres undefined)	8	i	i	6.9*	i	-8	-2	i
Cc1cc(=O)oc2cc(OCC(=O)N3CCC(O)CC3)c(Cl)cc12	7	i	i	i	i	-3	25*	-21*
COc1ccc(CNCCC(c2ccc(F)cc2)c2ccc(OC)cc2)cc1 (centres undefined)	-5	i	i	i	i	6	0	i
CC1(C)Cc2c(c(-c3ccco3)nc3sc4c(NCCN5CCOCC5)ncnc4c23)CO1	-2	i	i	i	i	2	nt	nt
Cc1cc(-n2c(C)c3c(C)nnc(C)c3c2C)ccc1N	6	i	i	6.7*	i	nt	38*	-22*
CCOC(=O)c1c(C)c(C(=O)Nc2ccccc2)c(C)n1CC	-2	i	i	i	i	1	nt	nt
SMILES	IDE cell inh	CHT block	TMEM16A act	CHT allo act	TMEM16A inh	IDE cell activ	CHT activ conf	HEK293 MP dye
Cc1ccc(NC(=O)CNC(=O)c2ccco2)nc1	0	i	i	i	i	0	nt	nt
Cc1cc(N2CCN(Cc3nc(-c4ccc(F)cc4)oc3C)CC2)cc(C)n1	6	i	i	6.8*	i	3	43*	-47*
CN(C(=O)C1CC1)C1CCS(=O)(=O)C1 (centres undefined)	-2	i	i	i	i	6	nt	nt
Cc1c(C)c2ccc(OCc3ccc(C(=O)O)o3)c(C)c2oc1=O	4	i	i	7.8*	i	2	30*	-40*
COc1ccc(Nc2c(-c3ccc(C)cc3)nc3cnccn23)cc1	2	i	i	i	i	3	49*	-28*
Cc1n(C)c2cc(Cl)ccc2[n+]1Cc1ccccc1	-2	i	i	9.3*	i	5	65*	-44*
COc1ccc(C)cc1NC(=O)CNc1ccccc1CN(C)C1CCCCC1	-2	i	i	6.4*	i	1	22*	i
O=C(/C=C/c1ccc(Cl)cc1)OCC(=O)c1ccc[nH]1	6	nt	i	nt	nt	1	nt	nt
COc1ccc(CC(=O)NCCS(=O)(=O)N2CCN(c3ccccc3)CC2)cc1OC	-1	i	i	i	i	4	nt	nt
COC1=C(Nc2ccc(O)cc2)C(=O)c2ccccc2C1=O	-9	i	i	i	i	7	29*	-78*
Cc1nnc(NCCc2ccccc2)n(N)c1=O	10	i	i	i	i	1	nt	nt

Screening data deposited in PubChem by several laboratories.
